Assay results from the OligoGym collection.

Each sequence was assayed against ANXA5 (assay: pooled miR-30 sensor sort-seq; sequence = guide strand). Settings: shRNA.
Note: reference of the scale not given here.

| Sequence | sensor-assay potency score (higher = more potent) |
| --- | --- |
| TTCTTCTTCATAAACTTGTTTG | -0.985 |
| TTCTTCCTAAACTCCTTCCTGA | -0.49 |
| TTTCTGTCAGTACTTTTTCATT | -1.52 |
| TAGCATAATAGAGGGTCTCTGC | -0.439 |
| TCAAATGAGACACACTTCGTGT | -0.219 |
| TAGATTTCACAACAGCAAGGAG | -0.538 |
| TTTCACAACAGCAAGGAGTAGT | -0.0711 |
| TTTAGTTGCGAACTTCACTAAT | -0.975 |
| TACTTGTCAAACACCTTTCTCA | 0.224 |
| TTCATAAGCATCATAAAGCCGA | -0.311 |
| TTCAACTTGAGCTTCATCAATT | -0.586 |
| TTGGTCATGAGCATGCTAGTAT | -0.14 |
| TTGAAATCCTGATATAGTCATG | -1.04 |
| TTCTTCATAAACTTGTTTGATG | -0.36 |
| AACAGATCAATCTCACTCCTGG | -0.0547 |
| TTTCATTTGTTCCAGCTCCCTT | -0.639 |
| TAAATTGCCAGAAGTCTCGCGG | 0.467 |
| TTCTTCTATGACGTGTATGTGT | -0.0894 |
| TAATCTTTTGAATACAATCATC | -1.12 |
| TTCGAATAGATTTCACAACAGC | -0.293 |
| TAAACTTAGTAACATTAAGTAC | -0.822 |

These sequences were tested against AP1S1 in the same assay as above. Settings: shRNA.

| Sequence | sensor-assay potency score (higher = more potent) |
| --- | --- |
| TTGCAGTAGGTCAGCCTGCTCG | -0.856 |
| TCTTATAGACAACTTTGAGGTC | -0.45 |
| TTCAGCACACTCTTCTTGGAGG | -0.8 |
| TCTCTTATAGACAACTTTGAGG | -1.16 |
| ATAGACAACTTTGAGGTCCCTC | 0.0527 |
| TATCTCTTATAGACAACTTTGA | -1.08 |
| TTCTTCCGTTCCTTGTCCGAAG | -0.991 |
| TGTGATGAGCTCATTGTCTTGG | 0.479 |
| TTTCAGCACACTCTTCTTGGAG | -0.813 |
| TTCCGTTCCTTGTCCGAAGTGG | 0.268 |
| TTGTCTAAGAGCTCCACGTATC | -1.02 |
| ATATCTCTTATAGACAACTTTG | -1.12 |
| TCGCGCACCATCTTCTTCCGTT | -0.362 |
| TTATAGACAACTTTGAGGTCCC | 0.854 |
| TAAGAGCTCCACGTATCGGTGG | 0.135 |
| TTTGTCTAAGAGCTCCACGTAT | -0.832 |
| TAGACAACTTTGAGGTCCCTCC | -0.899 |
| TTGAAGATGATGTCCAGCTCGC | 0.319 |
| TTTGCAGCCGCAGTTTTCCCTG | -0.931 |
